Compound activity from PubChem.
In the library only some 2.4% were active in any assay of this set; here they are far more common.
CHO-K1 Ca antag: M1 antagonist counterscreen hit in parental CHO-K1 cells; 360,000 compounds, 0.6% hits; ATP-induced calcium, Fluo-8 fluorescence; inhibition, % at 3 µM;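 active = inhibition above a per-plate cutoff, the plate's mean sample inhibition plus 3 SD, cut at about 24% in these data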;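 note: 0% = DMSO plus EC80 ATP and 100% = DMSO alone without ATP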
CHRM1 antagonist: human CHRM1 antagonism. AID 588852. CHO-K1 hM1, Fluo-8 calcium fluorescence, ACh EC80 antagonist. inhibition, % at 3 µM. P11229. 360,000 compounds, 1.3% hits;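 active = percent inhibition above its own plate's cutoff, namely the mean of that plate's compound wells plus 3 SD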;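 note: peak over basal fluorescence ratio during 140 s after agonist addition; 0% = ACh EC80 plus DMSO and 100% = DMSO alone without agonist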
Target sequence (P11229 whole entry, looked up): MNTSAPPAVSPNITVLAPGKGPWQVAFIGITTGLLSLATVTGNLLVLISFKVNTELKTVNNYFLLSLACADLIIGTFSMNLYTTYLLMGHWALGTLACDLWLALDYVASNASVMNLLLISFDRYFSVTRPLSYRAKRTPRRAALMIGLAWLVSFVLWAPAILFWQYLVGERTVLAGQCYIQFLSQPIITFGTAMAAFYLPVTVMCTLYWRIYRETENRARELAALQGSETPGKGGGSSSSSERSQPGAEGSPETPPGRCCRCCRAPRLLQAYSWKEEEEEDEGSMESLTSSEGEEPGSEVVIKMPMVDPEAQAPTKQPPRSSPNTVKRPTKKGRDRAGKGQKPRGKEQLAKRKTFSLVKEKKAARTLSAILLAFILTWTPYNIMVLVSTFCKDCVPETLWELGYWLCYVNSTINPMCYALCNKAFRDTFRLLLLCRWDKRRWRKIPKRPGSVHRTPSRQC
M1 PAM: positive allosteric modulators of human M1 muscarinic receptor | activation, % at 3 µM | CHO-K1 hM1, Fluo-8 calcium fluorescence, ACh EC20; 0% = ACh EC20, 100% = maximal ACh | P11229 | 360,000 compounds, 0.088% hits; in the data active = activation above about 19%, passing the limit was not always enough
CHRM1 agonist: agonists of human M1 muscarinic receptor; P11229; CHO-K1 hM1, Fluo-8 calcium fluorescence, agonist mode; 0% DMSO, 100% acetylcholine EC100; activation, % at 3 µM; 360,000 compounds, 0.33% hits; AID 588814;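 active = activation above the run's mean compound activation plus 3 SD, cut at about 16% in these data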;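 note: peak over basal fluorescence ratio within a 140 s kinetic read after compound addition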
M1 ag parental: M1 agonist counterscreen hit in parental CHO-K1 cells; Fluo-8 calcium fluorescence; scaled to maximal ATP response, vehicle zero; activation, % at 3 µM; 360,000 compounds, 0.48% hits; AID 602248; in the data active = activation above about 15%;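 note: untransfected CHO-K1 host cells lacking M1 receptor as counterscreen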
M1 PAM parental: M1 PAM counterscreen hit in parental CHO-K1 cells; ATP EC20, Fluo-8 calcium fluorescence; 0% at ATP EC20, 100% at ATP max; activation, % at 3 µM; 360,000 compounds, 0.02% hits; AID 602247;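 active = activation above the run cutoff, the mean activation of all test compounds plus 3 SD, cut at about 40% in these data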;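 note: peak over basal fluorescence ratio in a 140 s read after ATP addition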
* = called active by the depositor.

`CNC(=O)CN(c1ccc2c(c1)OCCO2)S(C)(=O)=O` gave CHO-K1 Ca antag -25, CHRM1 antagonist 3, M1 PAM 2, CHRM1 agonist -4, M1 ag parental 0 and M1 PAM parental -1.
`C[n+]1c(-c2ccccc2)cc2c(=Cc3ccc([N+](=O)[O-])cc3)c3ccccc3n21` gave CHO-K1 Ca antag -12, CHRM1 antagonist 42*, M1 PAM -27, CHRM1 agonist -8, M1 ag parental 0 and M1 PAM parental 11.
Screening O=C(NC(=O)c1ccccc1)OCC1CCCN2CCCCC12 (stereo not drawn) returned CHO-K1 Ca antag 3, CHRM1 antagonist -10, M1 PAM 6, CHRM1 agonist -11, M1 ag parental 0 and M1 PAM parental -13.
Screening CN(CC(O)COC(c1ccccc1)c1ccccc1)C1CCCCC1 (stereo not drawn) returned CHO-K1 Ca antag -11, CHRM1 antagonist 30*, M1 PAM -32, CHRM1 agonist -12, M1 ag parental 2 and M1 PAM parental 15.
Screening Cc1ccc(-c2cn(-c3ccccc3)c3[n+]2CCCS3)cc1 returned CHO-K1 Ca antag -11, CHRM1 antagonist 40, M1 PAM -22, CHRM1 agonist -4, M1 ag parental 1 and M1 PAM parental 17.
NNC(=O)C(=O)Nc1ccc(Cl)c(Cl)c1 was read as CHO-K1 Ca antag -5, CHRM1 antagonist -23, M1 PAM 10, CHRM1 agonist -2, M1 ag parental 1 and M1 PAM parental 4.
`O=C(NCc1ccc(F)cc1F)[C@@H]1CCCN1C(=O)[C@@H]1CCCN1C(=O)c1cccs1` gave CHO-K1 Ca antag -2, M1 ag parental -1 and M1 PAM parental 4.
For Cc1cc(NC(=O)COC(=O)C2CC(=O)N(c3ccc(C)c(Cl)c3)C2)no1 (stereo not drawn) the results were CHO-K1 Ca antag -9, CHRM1 antagonist 0, M1 PAM 1, CHRM1 agonist -4, M1 ag parental 3 and M1 PAM parental 4.
For N=C1/C(=C\c2coc3ccccc3c2=O)C(=O)N=C2SC(c3ccncc3)=NN12 the results were CHO-K1 Ca antag 29*, CHRM1 antagonist 58*, M1 PAM -21, CHRM1 agonist 51*, M1 ag parental 69* and M1 PAM parental -23.
Screening CC(C)N(CC#CC(O)(c1ccccc1)c1ccccc1)CCO returned CHO-K1 Ca antag -10, CHRM1 antagonist 84*, M1 PAM -25, CHRM1 agonist -8, M1 ag parental 1 and M1 PAM parental 22.
`COC(=O)C1CCN(C(c2ccc(OC)c(OC)c2)c2sc3nc(C)nn3c2O)CC1` (stereo not drawn) gave CHO-K1 Ca antag 8, CHRM1 antagonist 36*, M1 PAM -8, CHRM1 agonist 1, M1 ag parental 5 and M1 PAM parental 20.
For O=C(CN1CCc2ccccc21)NCc1ccc2c(c1)OCO2 the results were CHO-K1 Ca antag 29*, CHRM1 antagonist 1, M1 PAM 0, CHRM1 agonist -8, M1 ag parental 0 and M1 PAM parental -16.
`COc1ccc(C2=NS(=O)(=O)N(C)C(C(=O)Nc3ccc(C)cc3)=C2)cc1` gave CHO-K1 Ca antag 3, CHRM1 antagonist 18, M1 PAM -19, CHRM1 agonist 3, M1 ag parental 10 and M1 PAM parental 11.
For CC1CC(C)CN(S(=O)(=O)c2ccc(NC(=O)[C@@H]3CCCN3C(=O)c3cccs3)cc2)C1 (stereo partly drawn) the results were CHO-K1 Ca antag -10, CHRM1 antagonist 30*, M1 PAM -22, CHRM1 agonist -7, M1 ag parental 0 and M1 PAM parental 14.
For Cc1cc(=O)[nH]c(NN=C2CCC(C(C)(C)C)CC2)n1 (stereo not drawn) the results were CHO-K1 Ca antag -5, CHRM1 antagonist 3, M1 PAM 8, CHRM1 agonist -7, M1 ag parental 19* and M1 PAM parental 18.
Screening CC(C(=O)NCc1ccco1)c1ccc([N+](=O)[O-])cc1 (stereo not drawn) returned CHO-K1 Ca antag 25*, CHRM1 antagonist -3, M1 PAM 11, CHRM1 agonist -5, M1 ag parental 0 and M1 PAM parental -13.
O=C(c1cc(COc2ccc(F)cc2Cl)on1)N1CC[C@@H]2CCCC[C@H]2C1 was read as CHO-K1 Ca antag -3, CHRM1 antagonist 0, M1 PAM 1, CHRM1 agonist -3, M1 ag parental 0 and M1 PAM parental 1.
CCC(=O)NC1(C(F)(F)F)C(=O)Nc2c1c(=O)[nH]c(=O)n2CC(C)C (stereo not drawn) was read as CHO-K1 Ca antag 8, CHRM1 antagonist -18, M1 PAM 16, CHRM1 agonist -3, M1 ag parental 0 and M1 PAM parental -17.
`COc1ccc(-n2nnnc2C(c2cc3ccccc3o2)N2CCN(C/C=C/c3ccccc3)CC2)cc1` (stereo not drawn) gave CHO-K1 Ca antag -21, CHRM1 antagonist 58*, M1 PAM -25, CHRM1 agonist -5, M1 ag parental 1 and M1 PAM parental 13.
`CC1CCCCN1C(=O)COC(=O)c1cc(Cl)c2c(c1)OCO2` (stereo not drawn) gave CHO-K1 Ca antag 12, CHRM1 antagonist 4, M1 PAM 1, CHRM1 agonist -6, M1 ag parental 5 and M1 PAM parental 14.
Screening O=c1ccnc(SCc2ccccc2Cl)[nH]1 returned CHO-K1 Ca antag 28*, CHRM1 antagonist 6, M1 PAM 7, CHRM1 agonist -2, M1 ag parental 0 and M1 PAM parental -8.
Screening COC(=O)C1=CN(Cc2ccccc2)C=C(C(=O)OC)C1c1ccc(OC)c(OC)c1 returned CHO-K1 Ca antag -5, CHRM1 antagonist -28, M1 PAM 10, CHRM1 agonist -6, M1 ag parental 0 and M1 PAM parental 20.
Screening C[n+]1c(/C=C/c2ccc(O)cc2)ccc2ccccc21 returned CHO-K1 Ca antag -9, CHRM1 antagonist 0, M1 PAM 0, CHRM1 agonist -9, M1 ag parental -1 and M1 PAM parental 12.
Screening O=C(N[C@@H](Cc1ccccc1)C(=O)OCc1ccccc1)c1ccco1 returned CHO-K1 Ca antag -5, CHRM1 antagonist -2, M1 PAM 1, CHRM1 agonist -4, M1 ag parental 4 and M1 PAM parental 14.
`CCN1/C(=C/c2ccc3cc(C)ccc3[n+]2CC)Sc2cc(C)c(C)cc21` gave CHO-K1 Ca antag 50*, CHRM1 antagonist 40*, M1 PAM -18, CHRM1 agonist 1, M1 ag parental 11 and M1 PAM parental -15.
